# Data taken from PMC7862700, “An all-to-all approach to the identification of sequence-specific readers for epigenetic DNA modifications on cytosine”.
# Key:
# Assay in all cases: DAPPL (digital affinity profiling via proximity ligation, sequencing); 10 mM Tris-HCl pH 7.5, 50 mM NaCl, 1 mM DTT, 4% glycerol, room temperature, 30 min; GST-TFs on glutathione beads, 16-mer random dsDNA library, 0.1% formaldehyde crosslink after washing; high values mean tight binding
# FLI1 = target: T1, FLI1 (Homo sapiens, UniProt Q01543 1-452); conditions: protein: recombinant; tags: N-terminal GST; dsDNA, one strand shown
# T1 sequence: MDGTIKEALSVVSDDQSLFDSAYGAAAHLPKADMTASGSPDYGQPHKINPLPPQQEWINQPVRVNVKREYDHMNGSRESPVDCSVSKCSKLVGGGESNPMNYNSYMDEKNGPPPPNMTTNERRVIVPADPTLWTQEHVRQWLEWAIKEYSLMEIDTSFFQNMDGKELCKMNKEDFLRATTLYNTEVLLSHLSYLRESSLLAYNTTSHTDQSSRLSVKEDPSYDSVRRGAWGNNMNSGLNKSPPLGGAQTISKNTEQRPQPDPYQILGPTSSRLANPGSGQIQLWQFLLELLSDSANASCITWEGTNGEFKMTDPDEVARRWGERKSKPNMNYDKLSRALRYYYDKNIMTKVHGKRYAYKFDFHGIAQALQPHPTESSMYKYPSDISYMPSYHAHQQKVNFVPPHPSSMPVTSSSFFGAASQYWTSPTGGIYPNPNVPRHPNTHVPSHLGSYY
# Method in brief: (§1)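 Human transcription factors carrying a GST fusion were produced in yeast, bound to glutathione beads, tagged with DNA barcodes and pooled together with a tag-only sample. Each pool was held with 200 nmole of a random double-stranded 16-mer DNA library in Tris/NaCl/DTT/glycerol buffer for 30 min at room temperature, then washed, crosslinked in 0.1% formaldehyde, proximity-ligated with BsaI/T4 ligase (1 h, 37 °C), PCR-amplified and sequenced on an Illumina NextSeq500. Binding signal is the read frequency of each hexamer for a given factor divided by its frequency in the tag-only sample.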
# ELK1 = target: T2, ELK1 (Homo sapiens, UniProt P19419 1-428); conditions: protein: recombinant; tags: N-terminal GST; dsDNA, one strand shown
# T2 sequence: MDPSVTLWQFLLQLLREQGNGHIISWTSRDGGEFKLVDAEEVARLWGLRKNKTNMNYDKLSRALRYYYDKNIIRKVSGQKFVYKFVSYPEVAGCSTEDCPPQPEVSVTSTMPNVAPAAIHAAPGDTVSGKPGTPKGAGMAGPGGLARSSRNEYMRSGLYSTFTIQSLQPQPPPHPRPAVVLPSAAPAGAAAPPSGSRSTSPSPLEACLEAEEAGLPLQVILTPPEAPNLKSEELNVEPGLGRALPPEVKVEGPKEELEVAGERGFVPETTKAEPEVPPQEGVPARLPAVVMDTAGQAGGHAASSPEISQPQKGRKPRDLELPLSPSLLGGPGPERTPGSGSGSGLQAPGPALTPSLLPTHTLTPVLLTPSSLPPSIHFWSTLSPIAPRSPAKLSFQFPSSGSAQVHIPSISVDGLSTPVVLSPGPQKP
# Method in brief: as §1
# GABPA = target: T3, GABPA (Homo sapiens, UniProt Q06546 1-454); conditions: protein: recombinant; tags: N-terminal GST; dsDNA, one strand shown
# T3 sequence: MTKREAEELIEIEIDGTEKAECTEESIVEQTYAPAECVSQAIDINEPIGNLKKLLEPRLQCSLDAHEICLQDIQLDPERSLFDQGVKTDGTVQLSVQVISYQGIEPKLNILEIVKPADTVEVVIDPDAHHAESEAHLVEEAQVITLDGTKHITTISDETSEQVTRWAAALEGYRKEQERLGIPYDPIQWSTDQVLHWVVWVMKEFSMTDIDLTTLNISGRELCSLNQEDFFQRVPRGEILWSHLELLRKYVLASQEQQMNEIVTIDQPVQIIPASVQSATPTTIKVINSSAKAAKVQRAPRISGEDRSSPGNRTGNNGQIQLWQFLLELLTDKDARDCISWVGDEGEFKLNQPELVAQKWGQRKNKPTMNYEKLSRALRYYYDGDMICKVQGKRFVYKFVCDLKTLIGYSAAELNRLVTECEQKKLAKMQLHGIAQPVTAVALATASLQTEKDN
# Method in brief: as §1
# ERG = target: T4, ERG (Homo sapiens, UniProt P11308 1-479); conditions: protein: recombinant; tags: N-terminal GST; dsDNA, one strand shown
# T4 sequence: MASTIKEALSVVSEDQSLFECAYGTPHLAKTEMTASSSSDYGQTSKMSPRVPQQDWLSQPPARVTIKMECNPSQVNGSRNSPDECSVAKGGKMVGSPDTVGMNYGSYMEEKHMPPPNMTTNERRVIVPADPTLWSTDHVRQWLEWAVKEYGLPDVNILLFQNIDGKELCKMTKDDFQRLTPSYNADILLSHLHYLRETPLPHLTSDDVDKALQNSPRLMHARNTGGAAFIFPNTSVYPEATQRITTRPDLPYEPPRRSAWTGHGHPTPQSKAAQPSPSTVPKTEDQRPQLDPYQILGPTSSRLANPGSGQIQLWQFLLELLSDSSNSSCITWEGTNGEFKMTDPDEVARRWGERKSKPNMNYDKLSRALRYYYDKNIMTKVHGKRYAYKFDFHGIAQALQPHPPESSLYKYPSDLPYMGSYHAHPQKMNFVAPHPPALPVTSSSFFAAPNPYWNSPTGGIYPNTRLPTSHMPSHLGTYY
# Method in brief: as §1
# ELF1 = ELF1 (Homo sapiens, UniProt P32519 1-619); conditions: protein: recombinant; tags: N-terminal GST; dsDNA, one strand shown
# Method in brief: as §1
# EHF = target: T5, EHF (Homo sapiens, UniProt Q9NZC4 1-300); conditions: protein: recombinant; tags: N-terminal GST; dsDNA, one strand shown
# T5 sequence: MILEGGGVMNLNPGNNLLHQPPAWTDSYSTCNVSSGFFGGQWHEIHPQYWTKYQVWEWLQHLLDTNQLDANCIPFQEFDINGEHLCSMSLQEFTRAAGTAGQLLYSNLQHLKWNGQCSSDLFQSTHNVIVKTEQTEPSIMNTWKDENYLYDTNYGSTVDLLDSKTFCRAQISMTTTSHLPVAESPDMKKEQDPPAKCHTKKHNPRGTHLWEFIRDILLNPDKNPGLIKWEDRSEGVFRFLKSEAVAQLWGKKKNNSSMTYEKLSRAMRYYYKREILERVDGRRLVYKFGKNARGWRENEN
# Method in brief: as §1
# SPI1 = SPI1 (Homo sapiens, UniProt P17947 1-270); conditions: protein: recombinant; tags: N-terminal GST; dsDNA, one strand shown
# Method in brief: as §1
# SPIB = SPIB (Homo sapiens, UniProt Q01892 1-262); conditions: protein: recombinant; tags: N-terminal GST; dsDNA, one strand shown
# Method in brief: as §1
# ELK3 = target: T6, ELK3 (Homo sapiens, UniProt P41970 1-407); conditions: protein: recombinant; tags: N-terminal GST; dsDNA, one strand shown
# T6 sequence: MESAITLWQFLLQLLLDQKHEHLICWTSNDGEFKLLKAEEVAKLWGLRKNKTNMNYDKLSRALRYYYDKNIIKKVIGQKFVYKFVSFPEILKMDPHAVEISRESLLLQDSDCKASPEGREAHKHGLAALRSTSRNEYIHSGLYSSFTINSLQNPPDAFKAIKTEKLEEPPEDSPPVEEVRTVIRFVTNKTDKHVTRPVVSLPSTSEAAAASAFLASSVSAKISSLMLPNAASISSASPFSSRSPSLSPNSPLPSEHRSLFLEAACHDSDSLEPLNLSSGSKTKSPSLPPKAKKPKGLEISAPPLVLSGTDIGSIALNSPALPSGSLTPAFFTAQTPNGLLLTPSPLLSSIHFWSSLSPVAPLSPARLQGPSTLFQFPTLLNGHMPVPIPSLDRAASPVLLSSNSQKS
# Method in brief: as §1
# FEV = target: T7, FEV (Homo sapiens, UniProt Q99581 1-238); conditions: protein: recombinant; tags: N-terminal GST; dsDNA, one strand shown
# T7 sequence: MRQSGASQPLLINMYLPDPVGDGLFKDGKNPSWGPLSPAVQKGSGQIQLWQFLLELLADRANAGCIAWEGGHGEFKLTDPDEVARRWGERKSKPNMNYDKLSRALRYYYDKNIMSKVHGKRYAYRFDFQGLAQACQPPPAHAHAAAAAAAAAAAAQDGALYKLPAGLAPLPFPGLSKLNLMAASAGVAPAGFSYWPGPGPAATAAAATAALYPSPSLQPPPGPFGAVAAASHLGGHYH
# Method in brief: as §1
# ETV5 = ETV5 (Homo sapiens, UniProt P41161 1-510); conditions: protein: recombinant; tags: N-terminal GST; dsDNA, one strand shown
# Method in brief: as §1
# HSF1 = HSF1 (Homo sapiens, UniProt Q00613 1-529); conditions: protein: recombinant; tags: N-terminal GST; chain copies: 3; dsDNA, one strand shown
# Method in brief: as §1
# SPIC = target: T8, SPIC (Homo sapiens, UniProt Q8N5J4 1-248); conditions: protein: recombinant; tags: N-terminal GST; dsDNA, one strand shown
# T8 sequence: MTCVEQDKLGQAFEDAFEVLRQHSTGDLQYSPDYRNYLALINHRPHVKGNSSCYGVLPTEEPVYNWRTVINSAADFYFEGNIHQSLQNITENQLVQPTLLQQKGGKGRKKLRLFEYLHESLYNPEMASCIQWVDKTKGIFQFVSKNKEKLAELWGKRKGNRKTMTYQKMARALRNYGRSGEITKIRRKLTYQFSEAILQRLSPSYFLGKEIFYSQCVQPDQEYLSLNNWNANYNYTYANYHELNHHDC
# Method in brief: as §1
# ELF4 = ELF4 (Homo sapiens, UniProt Q99607 1-663); conditions: protein: recombinant; tags: N-terminal GST; dsDNA, one strand shown
# Method in brief: as §1
# ELK4 = target: T9, ELK4 (Homo sapiens, UniProt P28324-2 1-405); conditions: protein: recombinant; tags: N-terminal GST; dsDNA, one strand shown
# T9 sequence: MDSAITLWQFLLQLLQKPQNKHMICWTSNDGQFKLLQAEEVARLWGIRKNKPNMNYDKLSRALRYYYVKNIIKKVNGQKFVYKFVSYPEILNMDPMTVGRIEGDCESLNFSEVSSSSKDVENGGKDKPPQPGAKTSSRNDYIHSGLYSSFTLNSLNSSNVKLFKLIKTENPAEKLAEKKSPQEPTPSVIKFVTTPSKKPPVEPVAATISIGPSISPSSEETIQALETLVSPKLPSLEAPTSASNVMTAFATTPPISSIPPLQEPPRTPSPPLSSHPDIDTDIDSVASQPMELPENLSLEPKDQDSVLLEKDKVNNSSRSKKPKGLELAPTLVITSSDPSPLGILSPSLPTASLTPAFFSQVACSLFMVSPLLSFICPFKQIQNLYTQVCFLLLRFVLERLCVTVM
# Method in brief: as §1
# ETV2 = target: T10, ETV2 (Homo sapiens, UniProt O00321 1-342); conditions: protein: recombinant; tags: N-terminal GST; dsDNA, one strand shown
# T10 sequence: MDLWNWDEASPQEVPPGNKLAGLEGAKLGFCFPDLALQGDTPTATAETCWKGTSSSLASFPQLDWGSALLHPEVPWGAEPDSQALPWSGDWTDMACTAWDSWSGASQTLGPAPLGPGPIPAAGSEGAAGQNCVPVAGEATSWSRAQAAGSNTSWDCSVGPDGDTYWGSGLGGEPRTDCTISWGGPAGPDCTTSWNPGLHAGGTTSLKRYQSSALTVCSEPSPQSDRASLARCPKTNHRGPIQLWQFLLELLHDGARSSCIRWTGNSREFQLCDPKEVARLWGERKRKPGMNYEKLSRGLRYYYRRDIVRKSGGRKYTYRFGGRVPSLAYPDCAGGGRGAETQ
# Method in brief: as §1
# ELF3 = target: T11, ELF3 (Homo sapiens, UniProt P78545 1-371); conditions: protein: recombinant; tags: N-terminal GST; dsDNA, one strand shown
# T11 sequence: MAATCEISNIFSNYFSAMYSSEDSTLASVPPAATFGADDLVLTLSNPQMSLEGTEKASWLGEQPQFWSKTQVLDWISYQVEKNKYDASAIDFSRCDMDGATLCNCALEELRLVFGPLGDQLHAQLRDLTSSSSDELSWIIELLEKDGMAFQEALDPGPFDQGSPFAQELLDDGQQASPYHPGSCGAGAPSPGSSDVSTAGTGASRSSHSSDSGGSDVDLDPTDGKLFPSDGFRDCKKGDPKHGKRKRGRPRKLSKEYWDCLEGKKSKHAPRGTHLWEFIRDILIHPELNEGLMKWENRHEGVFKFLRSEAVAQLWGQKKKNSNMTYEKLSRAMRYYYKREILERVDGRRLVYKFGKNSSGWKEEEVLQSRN
# Method in brief: as §1
# CRX = CRX (Homo sapiens, UniProt O43186 1-299); conditions: protein: recombinant; tags: N-terminal GST; dsDNA, one strand shown
# Method in brief: as §1
# ETV1 = ETV1 (Homo sapiens, UniProt P50549 1-477); conditions: protein: recombinant; tags: N-terminal GST; dsDNA, one strand shown
# Method in brief: as §1
# Chain of ETV1 (P50549 whole entry): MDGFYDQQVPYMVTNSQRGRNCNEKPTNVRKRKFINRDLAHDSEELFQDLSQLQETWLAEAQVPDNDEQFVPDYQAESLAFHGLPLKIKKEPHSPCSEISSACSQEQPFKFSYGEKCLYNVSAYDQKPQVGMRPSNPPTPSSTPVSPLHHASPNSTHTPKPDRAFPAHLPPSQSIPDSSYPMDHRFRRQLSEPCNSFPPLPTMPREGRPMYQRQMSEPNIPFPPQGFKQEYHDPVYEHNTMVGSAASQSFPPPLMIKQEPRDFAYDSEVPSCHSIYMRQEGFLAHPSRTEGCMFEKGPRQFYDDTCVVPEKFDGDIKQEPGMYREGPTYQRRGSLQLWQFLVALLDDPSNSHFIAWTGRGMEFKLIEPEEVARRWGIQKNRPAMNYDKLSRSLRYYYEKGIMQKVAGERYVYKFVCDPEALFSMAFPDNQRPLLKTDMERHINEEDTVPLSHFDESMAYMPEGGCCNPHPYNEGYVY
# Chain of HSF1 (Q00613 whole entry): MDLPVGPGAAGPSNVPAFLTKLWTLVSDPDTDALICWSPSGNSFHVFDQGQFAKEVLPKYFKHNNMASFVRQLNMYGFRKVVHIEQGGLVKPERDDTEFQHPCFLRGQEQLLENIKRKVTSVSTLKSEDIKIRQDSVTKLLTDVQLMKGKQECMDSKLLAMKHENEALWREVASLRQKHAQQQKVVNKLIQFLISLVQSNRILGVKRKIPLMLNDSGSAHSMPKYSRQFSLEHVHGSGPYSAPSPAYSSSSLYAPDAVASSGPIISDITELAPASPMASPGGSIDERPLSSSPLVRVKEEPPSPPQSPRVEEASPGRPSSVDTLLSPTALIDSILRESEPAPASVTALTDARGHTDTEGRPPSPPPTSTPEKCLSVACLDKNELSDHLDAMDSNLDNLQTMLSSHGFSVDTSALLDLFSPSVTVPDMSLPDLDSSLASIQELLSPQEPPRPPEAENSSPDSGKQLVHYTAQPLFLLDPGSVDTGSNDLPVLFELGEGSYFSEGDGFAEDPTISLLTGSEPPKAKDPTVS
# Chain of ELF4 (Q99607 whole entry): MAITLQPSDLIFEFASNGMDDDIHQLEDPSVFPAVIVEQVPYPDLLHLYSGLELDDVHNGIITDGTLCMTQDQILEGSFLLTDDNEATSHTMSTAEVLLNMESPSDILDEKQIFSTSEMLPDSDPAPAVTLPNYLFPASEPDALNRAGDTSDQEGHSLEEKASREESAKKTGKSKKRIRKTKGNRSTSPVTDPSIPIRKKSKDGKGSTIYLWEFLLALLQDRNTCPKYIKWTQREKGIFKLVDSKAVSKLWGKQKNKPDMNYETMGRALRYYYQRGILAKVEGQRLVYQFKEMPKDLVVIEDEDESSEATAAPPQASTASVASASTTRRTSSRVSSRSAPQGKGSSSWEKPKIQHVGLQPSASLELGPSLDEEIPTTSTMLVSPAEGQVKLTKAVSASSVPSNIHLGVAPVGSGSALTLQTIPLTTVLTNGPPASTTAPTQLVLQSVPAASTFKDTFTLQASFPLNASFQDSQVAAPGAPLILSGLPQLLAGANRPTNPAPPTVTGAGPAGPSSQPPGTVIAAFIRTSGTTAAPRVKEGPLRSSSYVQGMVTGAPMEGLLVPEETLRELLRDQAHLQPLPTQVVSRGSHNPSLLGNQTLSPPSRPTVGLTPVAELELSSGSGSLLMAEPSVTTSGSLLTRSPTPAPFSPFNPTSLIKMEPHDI
# Chain of SPIB (Q01892 whole entry): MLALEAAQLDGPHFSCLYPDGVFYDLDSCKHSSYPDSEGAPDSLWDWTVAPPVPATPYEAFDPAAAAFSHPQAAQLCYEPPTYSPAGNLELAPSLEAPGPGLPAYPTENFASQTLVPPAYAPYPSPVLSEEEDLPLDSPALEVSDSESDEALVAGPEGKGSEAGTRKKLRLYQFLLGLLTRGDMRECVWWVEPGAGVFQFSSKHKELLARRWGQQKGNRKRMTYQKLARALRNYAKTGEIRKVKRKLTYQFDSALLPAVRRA
# Chain of ETV5 (P41161 whole entry): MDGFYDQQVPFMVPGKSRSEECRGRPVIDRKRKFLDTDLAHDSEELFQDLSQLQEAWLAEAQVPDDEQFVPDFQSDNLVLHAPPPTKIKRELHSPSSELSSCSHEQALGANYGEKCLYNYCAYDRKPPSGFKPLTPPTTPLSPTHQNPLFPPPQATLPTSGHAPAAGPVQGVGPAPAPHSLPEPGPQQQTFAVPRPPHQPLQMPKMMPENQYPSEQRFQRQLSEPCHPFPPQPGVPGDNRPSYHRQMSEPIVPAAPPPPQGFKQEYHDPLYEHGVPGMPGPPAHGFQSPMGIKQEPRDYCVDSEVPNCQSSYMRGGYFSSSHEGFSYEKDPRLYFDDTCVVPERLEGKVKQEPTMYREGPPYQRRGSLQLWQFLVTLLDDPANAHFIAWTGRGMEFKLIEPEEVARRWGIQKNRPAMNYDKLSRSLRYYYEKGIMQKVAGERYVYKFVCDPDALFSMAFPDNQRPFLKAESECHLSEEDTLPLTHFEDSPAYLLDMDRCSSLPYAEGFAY
# Chain of ELF1 (P32519 whole entry): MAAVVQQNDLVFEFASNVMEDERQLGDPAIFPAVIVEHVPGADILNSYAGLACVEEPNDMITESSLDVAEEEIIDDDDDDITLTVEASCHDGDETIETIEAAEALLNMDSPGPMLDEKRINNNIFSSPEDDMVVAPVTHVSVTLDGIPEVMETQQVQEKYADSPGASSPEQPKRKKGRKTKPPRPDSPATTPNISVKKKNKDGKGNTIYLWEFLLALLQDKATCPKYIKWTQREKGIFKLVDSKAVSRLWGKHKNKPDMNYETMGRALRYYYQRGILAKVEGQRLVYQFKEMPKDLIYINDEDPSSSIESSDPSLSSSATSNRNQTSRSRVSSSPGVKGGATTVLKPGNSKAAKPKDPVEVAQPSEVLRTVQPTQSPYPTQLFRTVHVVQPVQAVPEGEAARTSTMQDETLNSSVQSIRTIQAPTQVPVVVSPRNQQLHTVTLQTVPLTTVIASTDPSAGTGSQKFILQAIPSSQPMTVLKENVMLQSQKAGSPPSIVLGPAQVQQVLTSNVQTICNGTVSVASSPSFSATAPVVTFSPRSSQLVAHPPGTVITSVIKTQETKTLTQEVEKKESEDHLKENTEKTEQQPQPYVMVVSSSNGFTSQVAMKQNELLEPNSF
# Chain of CRX (O43186 whole entry): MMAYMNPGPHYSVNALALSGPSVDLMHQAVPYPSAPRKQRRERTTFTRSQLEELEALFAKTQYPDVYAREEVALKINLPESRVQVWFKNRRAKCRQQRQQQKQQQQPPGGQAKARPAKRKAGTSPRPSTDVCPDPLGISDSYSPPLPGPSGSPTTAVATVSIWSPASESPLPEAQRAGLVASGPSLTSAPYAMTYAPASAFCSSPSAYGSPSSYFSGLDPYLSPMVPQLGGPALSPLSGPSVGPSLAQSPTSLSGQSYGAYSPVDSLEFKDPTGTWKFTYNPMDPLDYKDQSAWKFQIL
sequence,measurement,setting,value
CCGGAT,binding signal,FLI1,"3.23 fold enrichment (6-mer frequency, TF over GST control)"
same,binding signal,ELK1,"3.45 fold enrichment (6-mer frequency, TF over GST control)"
same,binding signal,GABPA,"2.97 fold enrichment (6-mer frequency, TF over GST control)"
same,binding signal,ERG,"4.05 fold enrichment (6-mer frequency, TF over GST control)"
same,binding signal,ELF1,"2.97 fold enrichment (6-mer frequency, TF over GST control)"
same,binding signal,EHF,"3.16 fold enrichment (6-mer frequency, TF over GST control)"
same,binding signal,SPI1,"2.86 fold enrichment (6-mer frequency, TF over GST control)"
same,binding signal,SPIB,"3.26 fold enrichment (6-mer frequency, TF over GST control)"
same,binding signal,ELK3,"3.33 fold enrichment (6-mer frequency, TF over GST control)"
same,binding signal,FEV,"7.2 fold enrichment (6-mer frequency, TF over GST control)"
same,binding signal,ETV5,"3.55 fold enrichment (6-mer frequency, TF over GST control)"
same,binding signal,HSF1,"1.63 fold enrichment (6-mer frequency, TF over GST control)"
same,binding signal,SPIC,"2.66 fold enrichment (6-mer frequency, TF over GST control)"
same,binding signal,ELF4,"2.75 fold enrichment (6-mer frequency, TF over GST control)"
same,binding signal,ELK4,"2.74 fold enrichment (6-mer frequency, TF over GST control)"
same,binding signal,ETV2,"2.89 fold enrichment (6-mer frequency, TF over GST control)"
same,binding signal,ELF3,"3.19 fold enrichment (6-mer frequency, TF over GST control)"
same,binding signal,CRX,"2.03 fold enrichment (6-mer frequency, TF over GST control)"
same,binding signal,ETV1,"3.5 fold enrichment (6-mer frequency, TF over GST control)"
